# Only some compounds are listed: those with a hit (about 3.1% of all), similar ones and a draw of the others.
# CASP6 VEID inh = human caspase-6 inhibitors, primary screen, biochemical, VEID-R110 fluorescence, single point, set 2; P55212; purified caspase-6, Z-VEID-R110 cleavage fluorescence; inhibition, % at 12.5 µM; hit rate 0.53% among 350,000; AID 686996, 2013;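 active = mean inhibition across replicates at least about 35%, with every replicate also reaching that limit, limit read from the data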;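 also: 0% = median of neutral control wells and 100% = no fluorescence left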
# Target sequence (P55212 24-179 limits assumed): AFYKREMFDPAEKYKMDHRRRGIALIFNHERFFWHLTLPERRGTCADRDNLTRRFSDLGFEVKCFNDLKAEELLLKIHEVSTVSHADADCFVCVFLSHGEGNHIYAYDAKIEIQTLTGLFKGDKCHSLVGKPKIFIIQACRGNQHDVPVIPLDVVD
# Target sequence (P55212 194-293 limits assumed): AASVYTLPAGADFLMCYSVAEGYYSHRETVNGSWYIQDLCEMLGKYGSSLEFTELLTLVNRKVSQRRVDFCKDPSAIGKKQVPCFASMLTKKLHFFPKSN
# ERAP1 HTS inh = human ERAP1 aminopeptidase inhibitors, primary screen, biochemical, single point, plate reader | Endoplasmic reticulum aminopeptidase 1 (Homo sapiens), Q9NZ08 | recombinant ERAP1, Leu-AMC fluorescence, 60 min | inhibition, % at 10.7 µM | hit rate 0.15% among 340,000;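 active = mean replicate inhibition of at least 30%, or all replicates individually reaching that 30% level; inactive = mean below 30% and not every replicate reaching it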;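 also: 0% = neutral control wells and 100% = L-leucinethiol positive control wells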
# SIRT5 block = SIRT5 desuccinylase inhibitors, primary screen, biochemical, fluorescence imaging, single point, set 5 | NAD-dependent protein deacylase sirtuin-5, mitochondrial (Homo sapiens), Q9NXA8 | Purified SirT5, succinyl-peptide AMC, trypsin-coupled fluorescence | inhibition, % at 15 µM | hit rate 1.1% among 330,000; in the data active = inhibition above about 15%
# Target sequence (Q9NXA8 whole entry, looked up): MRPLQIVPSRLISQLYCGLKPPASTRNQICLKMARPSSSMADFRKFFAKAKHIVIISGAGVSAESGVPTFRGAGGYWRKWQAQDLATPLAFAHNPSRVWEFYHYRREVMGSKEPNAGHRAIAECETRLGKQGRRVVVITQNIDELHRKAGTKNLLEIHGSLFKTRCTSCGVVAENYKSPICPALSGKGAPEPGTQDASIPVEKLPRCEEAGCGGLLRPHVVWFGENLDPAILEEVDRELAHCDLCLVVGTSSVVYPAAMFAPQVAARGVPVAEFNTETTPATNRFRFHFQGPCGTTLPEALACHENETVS
# FGF22 binding = binders of human FGF22 protein, primary screen, FGF22 synaptogenesis inhibitor project, biophysical, thermal shift, single point; recombinant FGF22 thermal shift, SYPRO orange fluorescence; percent of sucrose octasulfate shift, DMSO zero; Fibroblast growth factor 22 (Homo sapiens), Q9HCT0; activity (Tm shift, normalised), % at 9.99 µM; hit rate 1.5% among 340,000;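 active = mean Tm shift, scaled 0 neutral to 100 positive control, at about 1.3% or above, every replicate too, limit read from the data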
# * hit, by the source's call; x = no result shown.
SMILES,CASP6 VEID inh,ERAP1 HTS inh,SIRT5 block,FGF22 binding
COc1ccccc1CN(C)CC(=O)Nc1ccccc1-c1ccccc1,5.2,-3.9,-2.8,0.1
CO[C@@H]1CN(C)C(=O)c2cc(NC(C)=O)ccc2OC[C@H](C)N(C(=O)c2ccccc2F)C[C@@H]1C,x,-0.5,2.5,0.0
COc1ccc(CNC(=O)C2CCN(S(=O)(=O)c3ccc4nc5c(c(C(=O)O)c4c3)CC(C)CC5)CC2)cc1 (stereo not given),35.7*,-5.4,1.6,-0.4
CN(C)C(=O)c1ccc(-c2ccc3c(c2)[C@H]2[C@H](CCN2C(=O)C2CCOCC2)[C@@H](CO)N3C)cc1,x,x,17.2*,x
CCCS(=O)(=O)c1c(S(=O)(=O)CCC)c2c(N)cccn2c1C(=O)c1ccc(OC)cc1,2.6,8.7,16.0*,-0.1
N/C(Cn1cncn1)=N\NC(=O)C(=O)Nc1ccccc1,-0.7,-5.7,-6.9,0.3
COc1cccc2c(SCC(=O)N/N=C/c3ccc(O)cc3O)cc(C)nc12,-3.9,-1.5,-0.2,3.0*
O=C(C[C@H]1C=C[C@H](NS(=O)(=O)c2ccc(F)cc2)[C@H](CO)O1)NCCN1CCCCC1,0.3,0.9,-4.6,0.1
C[C@H]1CN([C@@H](C)CO)C(=O)Cc2cc(NC(=O)Nc3ccc(F)cc3)ccc2O[C@H]1CN(C)C(=O)Nc1ccc(F)cc1,x,2.9,15.7*,-0.7
COc1ccc(S(=O)(=O)Nc2ccc3c(c2)C(=O)N([C@H](C)CO)C[C@H](C)[C@H](CN(C)S(=O)(=O)c2ccc(Cl)cc2)OCCCC[C@@H](C)O3)cc1,0.7,-1.2,9.5,-0.1
CCCCCCCN1C2=NCCCN2c2ccccc21,2.1,3.0,-3.1,43.4*
CCCN1[C@@H]2c3ccc(-c4cccnc4)c(=O)n3C[C@H]1[C@H](CO)[C@H]2C(=O)NCCc1cn(C)cn1,-12.2,54.8*,-2.0,0.3
Cc1ccc(S(=O)(=O)Nc2ccc3c(c2)C(=O)N([C@H](C)CO)C[C@H](C)[C@@H](CN(C)S(=O)(=O)c2ccccc2)OCCCC[C@H](C)O3)cc1,1.3,2.0,9.5,x
O=C(/C=C/c1ccccc1)Oc1cccc(C(=S)N2CCOCC2)c1,-1.7,-3.3,0.8,-0.1
COc1ccc(NS(=O)(=O)c2cccc(C(=O)N3CCCC(C)C3)c2)cc1 (stereo not given),-98.1,2.1,19.5*,-0.4
C[C@H]1CN([C@@H](C)CO)S(=O)(=O)c2ccc(C#Cc3ccc(F)cc3)cc2O[C@H]1CN(C)S(=O)(=O)c1ccc(F)cc1,1.2,0.4,28.8*,0.2
Cc1nc2ccccc2c(=O)n1NC(=O)c1ccc([N+](=O)[O-])cc1,0.3,-4.5,3.5,43.1*
C[C@H]1CN([C@@H](C)CO)C(=O)Cc2cc(NC(=O)CCN3CCOCC3)ccc2O[C@@H]1CN(C)C(=O)Nc1ccccc1,-0.3,4.5,-1.0,0.1
N#Cc1c(SCC(=O)Nc2ccc(Cl)cc2Cl)sc2c(O)cc(=O)[nH]c12,40.4*,2.4,-19.4,-0.2
C[C@H]1CN([C@@H](C)CO)C(=O)c2cccc(NC(=O)Nc3ccc(F)cc3)c2O[C@H]1CN(C)C,1.2,0.5,2.1,-0.4
COc1ccc(-n2c(C)cc(/C=C/c3nc(O)c([N+](=O)[O-])c(=O)[nH]3)c2C)cc1,62.1*,8.6,0.0,0.4
CN1C(=O)c2cc(NC(=O)C3CC3)ccc2OC[C@@H]2O[C@@H](CC(=O)NCc3cccc(F)c3)CC[C@@H]21,x,x,x,-0.2
Cc1ccc(NC(=O)COC(=O)CCc2c[nH]c3ccccc23)cc1[N+](=O)[O-],0.0,2.3,-0.3,43.0*
COc1ccccc1N1CCN(/N=C/c2cccc(O)c2)CC1,1.8,-3.5,0.8,43.9*
Cc1ccc(S(=O)(=O)N2CCC(C(=O)OCC(=O)N(Cc3ccccc3)C(C)C)CC2)cc1C,-1.6,-2.6,x,-0.2
SMILES,CASP6 VEID inh,ERAP1 HTS inh,SIRT5 block,FGF22 binding
C=CCN=C1S/C(=C\c2ccc(Cl)cc2)C(=O)N1CC=C,0.3,-3.5,x,0.1
Cc1ccc(S(=O)(=O)N(C)C[C@H]2OCCCC[C@@H](C)Oc3ccc(NS(=O)(=O)c4c(C)noc4C)cc3C(=O)N([C@@H](C)CO)C[C@@H]2C)cc1,1.9,-2.9,16.8*,-0.5
COc1ccc([Si](C)(C)[C@@H]2[C@@H](CCO)O[C@]3(C(=O)N4c5c(cc(OC)cc53)C(C)=CC4(C)C)[C@H]2C)cc1,1.1,-2.2,15.2*,0.1
CC1CCN(S(=O)(=O)N2CCC(C(=O)N3CCC(N(C)CC4CCCO4)CC3)CC2)CC1 (stereo not given),-4.7,0.1,17.6*,0.1
C[C@@H]1CCCCO[C@H](CN(C)Cc2ccc(C(=O)O)cc2)[C@H](C)CN([C@@H](C)CO)C(=O)c2cc(NS(=O)(=O)c3cn(C)cn3)ccc2O1,x,x,x,1.3*
CC(=O)c1ccc(OCc2cn(CC(=O)c3ccc(O)cc3)nn2)c(C)c1,7.5,x,1.0,0.8
COc1ccc(NC(=O)N(C)C[C@@H]2Oc3ncc(-c4ccc(F)cc4)cc3C(=O)N([C@H](C)CO)C[C@@H]2C)cc1,-1.1,-0.7,4.0,-0.4
CCc1cc(C(=O)OCC(=O)NCCc2ccccc2)sc1C,4.7,-1.5,x,-0.1
CCNC(=O)[C@@H]1[C@@H](CO)[C@@H]2Cn3c(ccc(-c4cccnc4)c3=O)[C@@H]2N1Cc1ccc2c(c1)OCO2,1.7,-2.0,23.3*,-0.1
O=C(O)c1cccc(N2C(=O)C3CC=C(Cl)CC3C2=O)c1 (stereo not given),66.6*,x,x,0.0
C/C=C/c1cnc2c(c1)C(=O)N([C@@H](C)CO)C[C@H](C)[C@H](CN(C)C(=O)NCCC)O2,3.2,4.9,-2.4,-0.2
CO[C@H]1CN(C)C(=O)c2ccc(NC(=O)c3ccc4c(c3)OCO4)cc2OC[C@@H](C)N(CCC(F)(F)F)C[C@@H]1C,2.9,-2.5,3.1,x
O=C(Nc1ccccc1)N1CCCCN2[C@H](CO)[C@H](c3ccc(C#Cc4cccnc4)cc3)[C@H]2C1,2.7,2.0,0.2,-0.2
CC(/C=N/NC(=O)Cn1cnc2ccccc21)=C\c1ccccc1,3.7,-3.0,-0.4,0.0
C[C@@H]1CCCCO[C@@H](CN(C)C(=O)Nc2cccc3ccccc23)[C@H](C)CN([C@@H](C)CO)C(=O)c2cc(NC(=O)c3ccccc3)ccc2O1,-2.2,0.2,16.9*,-0.4
O=[N+]([O-])c1ccc(/C([O-])=C(/C(=S)Nc2ccccc2F)[n+]2ccccc2)cc1,-0.9,x,-3.6,0.0
CC(C)N(Cc1nc(-c2ccccc2)no1)C(=O)C(Cl)(Cl)Cl,1.3,0.7,-0.6,43.0*
CCN1[C@H](C(=O)NCc2ccccc2)[C@@H](CO)[C@@H]2Cn3c(ccc(-c4cccnc4)c3=O)[C@@H]21,1.0,0.0,-0.1,-0.1
C[C@@H]1CCCCO[C@H](CN(C)S(=O)(=O)c2ccc(F)cc2)[C@@H](C)CN([C@@H](C)CO)C(=O)c2cc(NS(=O)(=O)c3ccccc3)ccc2O1,-1.1,2.0,16.9*,-0.5
O=S(=O)(N[C@H]1CC[C@@H](CCn2cc(-c3cccc(F)c3)nn2)O[C@H]1CO)c1ccc(F)cc1,2.7,-2.7,1.0,-0.2
Clc1ccc(-c2nnc(CNC3CC3)o2)cc1,0.0,-1.0,1.9,43.3*
O=C(c1ccco1)N1N=C(c2ccc(Br)cc2)CC1(O)C(F)(F)F (stereo not given),-7.3,-2.8,-0.2,0.2
Cc1noc(C)c1S(=O)(=O)Nc1ccc2c(c1)C(=O)N([C@H](C)CO)C[C@@H](C)[C@@H](CN(C)Cc1ccc(C(F)(F)F)cc1)OCCCC[C@H](C)O2,5.0,0.7,14.7,-0.3
O=C1c2ccccc2C(=O)c2c([N+](=O)[O-])ccc(O)c21,38.4*,3.4,-3.4,-0.4
CC(=O)NNC(=O)CCn1nnc2ccccc21,0.5,1.4,-2.3,43.9*
CCNC(=O)NC(=O)CSc1ccc2ccccc2c1,-2.1,1.3,-1.3,43.1*
O=C(O)C(Cc1ccccc1)N1C(=O)C2C3CCC(C3)C2C1=O (stereo not given),-1.3,0.2,-1.1,0.1

# Screens as filed in PubChem.
